# Activity calls are given as the source filed them.
# Experiments:
# [1] = compounds binding Alexa647 anti-His antibody – biochemical, small-molecule microarray, 635 nm fluorescence, artefact control for SMM control protein annotation, primary screen (AID 1128); conditions: higher = more signal;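 note: score merges feature fluorescence with signal-to-noise for each printed compound spot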
# [2] = system: Human papillomavirus type 1a E7 protein (residues 1-88); assay: HPV1a E7 small-molecule binders, primary screen, biochemical, small-molecule microarray, residues 1-88, 635 nm (AID 1129); conditions: small-molecule microarray binding, fluorescence 635 nm; higher = more signal
# [3] = molecular target: Focal adhesion kinase 1 (Homo sapiens) (UniProt Q05397); assay: PTK2 protein binding on printed compound slides – biochemical, small-molecule microarray, 635/667 nm fluorescence, BSA, DTT, primary screen (AID 1130); conditions: 635 nm fluorescence, higher = more signal;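 note: composite of spot emission at 667 nm and signal to noise over triplicate slides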
# [4] = system: Fibrinogen (Alexa647-labelled); assay: Alexa647-fibrinogen binding to printed small molecules – biochemical, small-molecule microarray, 635/667 nm fluorescence, artefact control for SMM control-protein annotation, profiling panel (AID 1131); conditions: fibrinogen-A647 binding fluorescence, higher = more signal;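 note: z-score merges 667 nm fluorescence with per-spot signal-to-noise over triplicate slides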
# [5] = molecular target: Follistatin (Homo sapiens) (UniProt P19883); assay: FST protein binding to printed compounds – biochemical, small-molecule microarray, 635/667 nm fluorescence, primary screen (AID 1132); conditions: 635 nm fluorescence, higher = more signal
# [6] = molecular target: Fibroblast growth factor 2 (Homo sapiens) (UniProt P09038); assay: basic fibroblast growth factor binding to printed compounds – biochemical, small-molecule microarray, 635/667 nm fluorescence, primary screen (AID 1133); conditions: FGF2, fluorescence 635/667, higher = more signal
# [7] = JC-1 mitochondrial potential readout, lung cancer cells – cell-based, A549, JC-1 fluorescence, basal, 24 h, 100 nL, profiling panel (AID 1138); conditions: higher = more signal;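 note: A549 lung adenocarcinoma cells under basal conditions with no added stimulus; test concentration not given here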
# Lefty1 = Lefty1 protein binding to printed compounds – biochemical, small-molecule microarray, 635/667 nm fluorescence, primary screen (AID 1139); conditions: fluorescence 635/667, higher = more signal
# [8] = system: wheat germ agglutinin (Triticum aestivum), Alexa647-labelled; assay: Alexa647-WGA lectin binding to printed small molecules – biochemical, small-molecule microarray, 635/667 nm fluorescence, artefact control for SMM control-protein annotation, profiling panel (AID 1140); conditions: WGA-A647 binding, 635 nm fluorescence, higher = more signal;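 note: score merges 667 nm feature emission with signal to noise over triplicate slides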
# [9] = molecular target: Luciferin 4-monooxygenase (Photinus pyralis) (UniProt P08659); assay: inhibition of purified Photinus pyralis luciferase – biochemical, luminescence, purified enzyme, 2006 set, primary screen (AID 1141); conditions: purified firefly luciferase, SteadyGlo luminescence, 30 min; higher = more signal, called active from +8 up or from −8 down;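 note: cell-free assay with purified firefly luciferase at 100 ng per well in PBS; test concentration not given here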
# Sequence of Luciferin 4-monooxygenase (Photinus pyralis) (P08659 whole entry, looked up): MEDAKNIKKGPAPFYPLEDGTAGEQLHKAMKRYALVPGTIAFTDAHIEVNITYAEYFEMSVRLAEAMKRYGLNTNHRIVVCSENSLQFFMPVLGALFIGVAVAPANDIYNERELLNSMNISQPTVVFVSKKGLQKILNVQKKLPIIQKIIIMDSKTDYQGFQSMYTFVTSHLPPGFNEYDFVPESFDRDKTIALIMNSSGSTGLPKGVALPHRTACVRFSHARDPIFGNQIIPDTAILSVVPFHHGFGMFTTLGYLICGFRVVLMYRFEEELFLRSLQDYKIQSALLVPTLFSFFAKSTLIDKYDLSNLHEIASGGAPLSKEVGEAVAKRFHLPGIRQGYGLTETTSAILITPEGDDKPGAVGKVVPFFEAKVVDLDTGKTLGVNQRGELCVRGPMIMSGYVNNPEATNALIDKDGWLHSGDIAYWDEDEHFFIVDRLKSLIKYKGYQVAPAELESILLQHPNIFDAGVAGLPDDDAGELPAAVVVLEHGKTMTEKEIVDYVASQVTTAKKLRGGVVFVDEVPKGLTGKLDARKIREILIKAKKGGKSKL
# Sequence of Focal adhesion kinase 1 (Homo sapiens) (Q05397 whole entry, looked up): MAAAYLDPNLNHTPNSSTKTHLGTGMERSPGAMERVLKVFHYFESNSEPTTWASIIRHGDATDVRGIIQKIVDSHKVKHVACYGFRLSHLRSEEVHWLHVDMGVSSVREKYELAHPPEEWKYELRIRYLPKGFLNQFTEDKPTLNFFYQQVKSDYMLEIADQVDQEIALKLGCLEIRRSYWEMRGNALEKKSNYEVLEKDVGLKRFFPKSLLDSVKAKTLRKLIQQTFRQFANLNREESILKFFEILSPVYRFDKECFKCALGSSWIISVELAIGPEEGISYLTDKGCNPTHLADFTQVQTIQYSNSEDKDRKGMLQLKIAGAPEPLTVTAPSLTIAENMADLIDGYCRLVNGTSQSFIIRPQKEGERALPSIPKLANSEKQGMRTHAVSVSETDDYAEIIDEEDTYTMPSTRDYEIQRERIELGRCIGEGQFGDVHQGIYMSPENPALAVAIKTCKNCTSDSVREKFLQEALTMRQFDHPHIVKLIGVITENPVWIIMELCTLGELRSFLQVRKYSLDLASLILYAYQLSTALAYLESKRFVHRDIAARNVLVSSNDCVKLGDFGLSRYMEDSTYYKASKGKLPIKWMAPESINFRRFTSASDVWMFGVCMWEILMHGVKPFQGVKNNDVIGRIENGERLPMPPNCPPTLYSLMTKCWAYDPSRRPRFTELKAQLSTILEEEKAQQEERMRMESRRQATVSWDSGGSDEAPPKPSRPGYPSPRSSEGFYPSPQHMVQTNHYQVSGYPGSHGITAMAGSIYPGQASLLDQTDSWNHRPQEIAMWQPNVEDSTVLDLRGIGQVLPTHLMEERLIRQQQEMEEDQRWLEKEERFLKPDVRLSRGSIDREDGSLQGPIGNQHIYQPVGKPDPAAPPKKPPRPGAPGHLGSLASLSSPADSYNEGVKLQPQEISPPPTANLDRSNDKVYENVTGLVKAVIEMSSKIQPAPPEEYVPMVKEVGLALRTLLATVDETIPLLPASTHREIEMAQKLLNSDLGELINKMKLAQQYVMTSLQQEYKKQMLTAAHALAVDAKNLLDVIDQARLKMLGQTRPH
# Sequence of Fibroblast growth factor 2 (Homo sapiens) (P09038 whole entry, looked up): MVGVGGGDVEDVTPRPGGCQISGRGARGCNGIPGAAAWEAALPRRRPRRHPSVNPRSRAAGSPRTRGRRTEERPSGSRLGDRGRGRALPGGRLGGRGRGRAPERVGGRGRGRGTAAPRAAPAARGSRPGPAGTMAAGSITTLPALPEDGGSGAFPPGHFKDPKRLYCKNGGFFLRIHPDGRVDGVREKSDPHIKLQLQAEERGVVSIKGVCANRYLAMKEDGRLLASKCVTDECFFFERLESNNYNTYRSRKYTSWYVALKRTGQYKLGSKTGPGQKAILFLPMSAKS
# Sequence of Follistatin (Homo sapiens) (P19883 whole entry, looked up): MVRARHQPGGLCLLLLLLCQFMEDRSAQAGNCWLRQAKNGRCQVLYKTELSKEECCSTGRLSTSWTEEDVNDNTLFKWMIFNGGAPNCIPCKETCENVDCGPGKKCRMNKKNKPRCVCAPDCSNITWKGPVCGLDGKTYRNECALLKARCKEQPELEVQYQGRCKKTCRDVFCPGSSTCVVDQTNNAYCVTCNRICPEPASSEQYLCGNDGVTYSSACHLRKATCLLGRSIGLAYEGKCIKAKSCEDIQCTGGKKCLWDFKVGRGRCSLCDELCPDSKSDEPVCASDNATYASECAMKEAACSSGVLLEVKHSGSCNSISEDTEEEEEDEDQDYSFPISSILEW
SMILES,composite z-score [1],composite z-score [2],composite z-score [3],composite z-score [4],composite z-score [5],composite z-score [6],z-score [7],composite z-score (Lefty1),composite z-score [8],z-score [9]
O=C(O)[C@@H]1C[C@@H]2C(=O)N3CCC[C@H]3C(=O)N2[C@@H]1c1ccc(O)cc1,2.3,0.258,0.251,-0.0516,1.42,1.07,-0.269,0.824,0.0465,-0.985 (inactive)
CC1CC/C=C\[C@H]2OC34C=CCN(C(C)C)C(=O)[C@H]3N(CCO)C(=O)[C@@H]4C2C(=O)O1 (stereo not given in full),-0.567,-0.724,-0.301,-1.41,-1.27,-1.03,0.193,-0.445,-0.748,-0.886 (inactive)
CCCC[C@@H]1C[C@H]1[C@@H](NC(=O)c1cccs1)c1ccccc1C(F)(F)F,1.01,1.2,-0.157,0.982,-0.152,0.28,0.245,-0.716,0.839,1.75 (inactive)
COCCOC(=O)N1C(=O)[C@@]2(c3cc(C#CC4=CCCCC4)ccc31)[C@H](c1ccccc1OCCO)N1[C@H](c3ccccc3)[C@H](c3ccccc3)OC(=O)[C@H]1[C@@H]2C(=O)N1CCN(c2ncccn2)CC1,0.624,1.15,0.732,0.635,0.76,0.779,-1.05,0.772,0.343,-1.47 (inactive)
Cc1ccc(NN2C(C(O)c3c(F)cccc3Cl)C=CC3C(=O)N(C4CCCCC4)C(=O)C32)cc1 (stereo not given),1.5,1.2,0.601,1.04,0.842,-0.413,1.19,-0.209,1.26,0.289 (inactive)
COC(=O)[C@@H]1N=C(c2ccc(OCCCO)cc2)O[C@@H]1C,0.217,0.0927,0.517,-0.323,1.17,0.936,0.669,0.516,-0.257,-13.8 (active)
COc1ccc(CCNC(=O)[C@@]2(Sc3ccc(C)cc3)CC(=O)N(Cc3ccccc3C(F)(F)F)[C@@H]2c2ccc(CO)cc2I)cc1,2.42,0.0953,-0.326,0.685,-0.706,-0.512,1.56,-1.63,0.827,-0.555 (inactive)

# Reference: PubChem BioAssay
